Reference: PMC5540273 (PLoS ONE, 2017)

Key:
Conditions in all cases: concentration: 1 μM, replicates: in singlicate; n = 1
TAOK1 = tested on: TAOK1
TAOK2 = tested on: TAOK2
TAOK3 = tested on: TAOK3
TBK1 = tested on: TBK1
TEC = tested on: TEC
TESK1 = tested on: TESK1
TGFBR1 = tested on: TGFBR1
TGFBR2 = tested on: TGFBR2
TIE1 = tested on: TIE1
TIE2 = tested on: T1, TIE2
T1 construct: gene TEK

TLK1 = tested on: TLK1
TLK2 = tested on: TLK2
TNIK = tested on: TNIK
TNK1 = tested on: TNK1
TNK2 = tested on: TNK2
TNNI3K = tested on: TNNI3K
TRKA = tested on: T2, TRKA
T2 construct: gene NTRK1

TRKB = tested on: TRKB
TRKC = tested on: T3, TRKC
T3 construct: gene NTRK3

TRPM6 = tested on: TRPM6
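Note: KINOMEscan kinase panel screen.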

| Compound | %Inh (TAOK1) | %Inh (TAOK2) | %Inh (TAOK3) | %Inh (TBK1) | %Inh (TEC) | %Inh (TESK1) | %Inh (TGFBR1) | %Inh (TGFBR2) | %Inh (TIE1) | %Inh (TIE2) | %Inh (TLK1) | %Inh (TLK2) | %Inh (TNIK) | %Inh (TNK1) | %Inh (TNK2) | %Inh (TNNI3K) | %Inh (TRKA) | %Inh (TRKB) | %Inh (TRKC) | %Inh (TRPM6) |
| --- | --- | --- | --- | --- | --- | --- | --- | --- | --- | --- | --- | --- | --- | --- | --- | --- | --- | --- | --- | --- |
| CNc1nc(-c2ccc3c(N)n[nH]c3c2)cc(N2C[C@@H](C(=O)Nc3ccccc3)CC[C@H]2C)n1 [GSK2298859] | 0% | 0% | 0% | 14% | 4% | 24% | 12% | 0% | 0% | 0% | 0% | 0% | 0% | 0% | 3% | 0% | 77% | 2% | 0% | 0% |
| CNc1nc(-c2ccc3c(N)n[nH]c3c2)cc(N2C[C@@H](C(=O)NC3CCCCC3)OC[C@H]2C)n1 [GSK2375584] | 0% | 1% | 0% | 28% | 12% | 11% | 20% | 0% | 2% | 0% | 17% | 5% | 8% | 13% | 17% | 2% | 11% | 0% | 0% | 0% |
| O=C(Nc1n[nH]c2nc(-c3cccs3)c(Br)cc12)C1CCCC1 [SB-743341] | 0% | 0% | 0% | 0% | 0% | 25% | 19% | 7% | 33% | 15% | 0% | 0% | 0% | 0% | 0% | 0% | 16% | 22% | 9% | 0% |
| CC(=O)c1c(C)c2cnc(Nc3ccn(C)n3)nc2n(C2CCCC2)c1=O | 0% | 0% | 0% | 0% | 0% | 4% | 0% | 0% | 0% | 0% | 1% | 0% | 0% | 54% | 24% | 16% | 29% | 0% | 0% | 0% |
| CS(=O)(=O)CCNCc1nc(-c2ccc3ncnc(Nc4ccc(OCc5ccccc5)c(Cl)c4)c3c2)cs1.Cl [GW582764] | 0% | 0% | 0% | 0% | 0% | 19% | 58% | 0% | 0% | 0% | 0% | 0% | 0% | 4% | 14% | 0% | 0% | 41% | 54% | 0% |
| COc1ccc(Nc2nccc(NCCNC(=O)Nc3cc(C)ccc3C)n2)cc1 [GSK1379899] | 0% | 0% | 1% | 0% | 16% | 7% | 0% | 0% | 0% | 0% | 0% | 0% | 0% | 0% | 0% | 0% | 3% | 0% | 7% | 0% |
| Nc1ncnc2occ(-c3ccc4c(c3)CCN4C(=O)Cc3cc(F)ccc3F)c12 [GSK2645446] | 0% | 6% | 0% | 10% | 0% | 0% | 0% | 0% | 45% | 0% | 0% | 0% | 0% | 0% | 0% | 0% | 9% | 0% | 0% | 0% |
| CS(=O)(=O)CCNCc1nc(-c2ccc3ncnc(Nc4ccc5c(cnn5Cc5ccccc5)c4)c3c2)cs1.Cl.Cl [GW569716] | 0% | 0% | 0% | 0% | 0% | 21% | 27% | 0% | 0% | 0% | 0% | 0% | 0% | 0% | 18% | 0% | 0% | 73% | 40% | 0% |
| Nc1nccc(-c2c(-c3ccc(F)cc3)ncn2C2CCN(Cc3ccccc3)CC2)n1 [SB-219980] | 31% | 0% | 10% | 0% | 0% | 0% | 7% | 12% | 1% | 0% | 0% | 0% | 96.5% | 35% | 10% | 0% | 0% | 0% | 0% | 0% |
| Cn1cnc2c(N)ncnc21 [SKF-97623] | 0% | 0% | 0% | 0% | 0% | 0% | 9% | 2% | 0% | 0% | 74% | 0% | 0% | 3% | 0% | 0% | 56% | 24% | 7% | 0% |
| Cc1cnc(N)c(/C=C/c2cncc(C(=O)NCCc3ccc(Cl)cc3Cl)c2)c1.Cl [GSK190937] | 11% | 0% | 25% | 12% | 18% | 1% | 0% | 0% | 20% | 0% | 0% | 0% | 9% | 0% | 11% | 0% | 35% | 0% | 0% | 0% |
| CNc1cc(-c2ccc3c(N)n[nH]c3c2)nc(N)n1 [GSK2224810] | 56% | 0% | 9% | 9% | 15% | 0% | 36% | 47% | 0% | 0% | 25% | 20% | 8% | 0% | 0% | 2% | 11% | 0% | 0% | 0% |
| CSc1ccc(-c2nc3n(c2-c2ccncc2)CCC3)cc1 [SKF-105561] | 0% | 14% | 9% | 0% | 11% | 8% | 15% | 13% | 0% | 0% | 31% | 0% | 7% | 0% | 0% | 49% | 0% | 4% | 46% | 0% |
| CC(C)c1cc(-c2ccc3c(N)n[nH]c3c2)nc(N)n1 [GSK2250882] | 0% | 0% | 0% | 13% | 0% | 35% | 0% | 0% | 0% | 0% | 2% | 0% | 14% | 0% | 14% | 0% | 0% | 0% | 0% | 0% |
| CCn1c(-c2c(N)noc2C)nc2cnccc21 [SB-737856] | 0% | 0% | 0% | 0% | 1% | 54% | 4% | 0% | 0% | 0% | 0% | 0% | 0% | 0% | 22% | 6% | 0% | 0% | 0% | 0% |
| COc1ccc(Nc2nccc(N3CCC(NC(=O)C(C)c4ccc(Cl)cc4)C3)n2)cc1 (stereo not shown) [GSK1379735] | 0% | 0% | 0% | 4% | 14% | 3% | 23% | 0% | 35% | 8% | 0% | 0% | 10% | 0% | 15% | 6% | 19% | 0% | 11% | 1% |

| Compound | %Inh (TAOK1) | %Inh (TAOK2) | %Inh (TAOK3) | %Inh (TBK1) | %Inh (TEC) | %Inh (TESK1) | %Inh (TGFBR1) | %Inh (TGFBR2) | %Inh (TIE1) | %Inh (TIE2) | %Inh (TLK1) | %Inh (TLK2) | %Inh (TNIK) | %Inh (TNK1) | %Inh (TNK2) | %Inh (TNNI3K) | %Inh (TRKA) | %Inh (TRKB) | %Inh (TRKC) | %Inh (TRPM6) |
| --- | --- | --- | --- | --- | --- | --- | --- | --- | --- | --- | --- | --- | --- | --- | --- | --- | --- | --- | --- | --- |
| CNC(=O)c1ccc(C)c(-n2c(C)cc(OCc3ccc(F)cc3F)c(Br)c2=O)c1 | 0% | 0% | 0% | 0% | 1% | 13% | 0% | 0% | 1% | 0% | 0% | 0% | 0% | 0% | 0% | 0% | 0% | 0% | 0% | 0% |
| Cc1cccc2c(-c3ccncn3)c(-c3ccc(F)cc3)nn12 [GW515532] | 0% | 0% | 0% | 0% | 0% | 17% | 0% | 23% | 14% | 0% | 6% | 0% | 8% | 0% | 0% | 0% | 2% | 0% | 7% | 0% |
| COc1cc2ncnc(Nc3cccc(Br)c3)c2cc1OC.Cl [GI230329] | 0% | 0% | 0% | 7% | 0% | 31% | 1% | 0% | 0% | 0% | 0% | 0% | 10% | 0% | 8% | 15% | 45% | 32% | – | 0% |
| Cc1ccc(-c2nc(Nc3ccncc3)c3ccccc3n2)s1 [GSK189015] | 0% | 0% | 5% | 7% | 8% | 61% | 6% | 21% | 19% | 12% | 0% | 0% | 8% | 29% | 19% | 14% | 44% | 0% | 0% | 15% |
| Nc1cccc(-c2ccc3c(N)n[nH]c3c2)n1 [GSK2192730] | 1% | 0% | 0% | 18% | 0% | 13% | 3% | 0% | 0% | 0% | 33% | 21% | 24% | 0% | 0% | 0% | 0% | 0% | 0% | 18% |
| O=c1cc(N2CCOCC2)nc2n(Cc3cccc(Cl)c3Cl)c3ccccc3n12 [GSK2299009] | 0% | 0% | 0% | 22% | 20% | 17% | 0% | 0% | 24% | 5% | 2% | 0% | 1% | 6% | 9% | 17% | 18% | 0% | 0% | 36% |
| Cc1ccc(NC(=O)c2ccc(Cl)cc2)cc1-c1ccc(C(=O)Nc2ccncc2)cc1 [GSK1398467] | 0% | 0% | 0% | 7% | 12% | 14% | 1% | 0% | 0% | 0% | 8% | 3% | 0% | 9% | 25% | 21% | 0% | 0% | 25% | 19% |
| Cc1c(Cn2c3ccccc3n3c(=O)cc(N4CCOCC4)nc23)cccc1C(F)(F)F [GSK2306394] | 0% | 0% | 0% | 13% | 1% | 0% | 0% | 10% | 6% | 0% | 5% | 0% | 0% | 0% | 3% | 0% | 0% | 0% | 0% | 0% |
| Cc1ccc(NC(=O)Nc2ccccc2)cc1-c1ccc(C(=O)Nc2ccncc2)cc1 [GSK1398471] | 0% | 0% | 0% | 17% | 0% | 2% | 0% | 0% | 0% | 0% | 19% | 4% | 0% | 18% | 13% | 49% | 23% | 0% | 0% | 27% |
| Cc1ccc(NC(=O)Nc2ccccc2F)cc1-c1ccc(C(=O)Nc2ccncc2)cc1 [GSK1398477] | 0% | 0% | 0% | 13% | 24% | 2% | 0% | 13% | 35% | 0% | 6% | 0% | 10% | 10% | 34% | 53% | 10% | 0% | 0% | 21% |
| CN1c2ccc(-c3ccc(C(N)=O)cc3)cc2-c2[nH]ncc2S1(=O)=O | 0% | 28% | 0% | 0% | 0% | 19% | 13% | 11% | 0% | 0% | 36% | 0% | 45% | 24% | 0% | 0% | 0% | 0% | 0% | 13% |
| COC(=O)C(NC(=O)NC1CCN(c2ccnc(Nc3ccc(F)cc3)n2)C1)c1ccccc1 (stereo not shown) [GSK1379712] | 0% | 0% | 0% | 18% | 11% | 0% | 26% | 0% | 0% | 0% | 14% | 6% | 17% | 0% | 0% | 24% | 51% | 6% | 29% | 44% |
| CC(=O)c1c(C)c2cnc(Nc3ccc(N4CCNCC4)cn3)nc2n(C2CCCC2)c1=O | 0% | 0% | 0% | 4% | 0% | 12% | 3% | 0% | 0% | 0% | 0% | 0% | 0% | 0% | 7% | 0% | 0% | 0% | 0% | 0% |
| CCc1ccc(-c2ccc3c(c2)-c2n[nH]cc2S(=O)(=O)N3C)cc1 | 0% | 27% | 0% | 0% | 0% | 15% | 0% | 0% | 0% | 20% | 28% | 0% | 9% | 34% | 0% | 0% | 0% | 0% | 0% | 0% |
| CC(C)c1ccc(O)cc1Nc1ccnc2ccc(C(F)(F)F)cc12 [GW482059] | 0% | 0% | 4% | 0% | 0% | 0% | 0% | 15% | 13% | 0% | 0% | 0% | 0% | 0% | 0% | 71% | 12% | 11% | 37% | 1% |
